From the antibiotic and cytotoxicity screens of Wong et al. (2023) come the findings set out here.

In all, about 39,000 compounds went through this assay and about 500 (1.3%) were called active. The sample holds actives, similar compounds and a random draw of the others, so the mix is not that of the screen.

The subject of this experiment is S. aureus RN4220. As to the kind of experiment: growth inhibition call (relative growth <= 0.2). The settings on record: 50 µM.
As to `COc1ccc2c3c([nH]c2c1)[C@@H](CO)N(C[C@]13CN(CCc2ccccc2)C1)C(=O)CN1CCOCC1`, the growth inhibition call was “inactive”.

Consider `Cc1cc(C(C)(C)C)c(O)c(C(C)(C)C)c1`, for which the growth inhibition call was “inactive”.

Regarding `C[C@@H]1CN([C@H](C)CO)C(=O)c2cc(NS(=O)(=O)c3ccccc3)ccc2O[C@@H](C)CCCCO[C@H]1CN(C)C(=O)NC1CCCCC1`, the growth inhibition call is “inactive”.

As for `CN[C@@H]1[C@@H](C)O[C@@H](O[C@H]2[C@H](C)O[C@@H](O[C@@H]3/C(C)=C/C[C@@H]4C[C@@H](C[C@]5(C=C[C@H](C)[C@@H](C(C)C)O5)O4)OC(=O)[C@@H]4C=C(C)[C@@H](O)[C@H]5OC/C(=C\C=C\[C@@H]3C)[C@]54O)C[C@@H]2OC)C[C@H]1OC`, the growth inhibition call was “active”.

As for `N[C@@H](C(=O)N[C@@H]1C(=O)N2C(C(=O)O)=C(Cl)CC[C@H]12)c1ccccc1`, the growth inhibition call was “active”.

Consider `CN(C)c1ccc(O)c2c1C[C@@H]1C[C@@H]3[C@@H](N(C)C)C(=O)C(C(N)=O)=C(O)[C@]3(O)C(=O)[C@H]1C2=O`, for which the growth inhibition call is “inactive”.

On to `Cc1ccc(S(=O)(=O)Nc2ccc3c(c2)CC(=O)N([C@@H](C)CO)C[C@@H](C)[C@@H](CN(C)C(=O)Nc2ccc(C(F)(F)F)cc2)O3)cc1`, for which the growth inhibition call was “inactive”.

As to `COc1cccc2c1C(=O)c1c(O)c3c(c(O)c1C2=O)C[C@@](O)(C(=O)CO)C[C@@H]3O[C@H]1C[C@H](N)[C@H](O)[C@H](C)O1`, the growth inhibition call was “active”.

As to `Cc1ccc(S(=O)(=O)Nc2cccc3c2O[C@H](CN(C)S(=O)(=O)c2ccc(F)cc2)[C@@H](C)CN([C@H](C)CO)C3=O)cc1`, the growth inhibition call is “inactive”.

Regarding `C[C@H](CO)N1C[C@H](C)[C@@H](CN(C)C(=O)NC2CCCCC2)OCCCC[C@H](C)Oc2ccc(NC(=O)c3ccncc3)cc2C1=O`, the growth inhibition call was “inactive”.

Turning to `Cc1ccc(S(=O)(=O)Nc2ccc3c(c2)C(=O)N(C)[C@H]2CC[C@@H](CC(=O)NCCc4ccncc4)O[C@H]2CO3)cc1`, the growth inhibition call was “inactive”.

Take `C[C@@H]1CCCCO[C@@H](CN(C)C(=O)Nc2ccc(C(F)(F)F)cc2)[C@H](C)CN([C@@H](C)CO)C(=O)c2cc(NC(=O)c3ccncc3)ccc2O1`: the growth inhibition call is “inactive”.

For the compound `C[C@H](CO)N1C[C@H](C)[C@@H](CN(C)Cc2ccc(C(F)(F)F)cc2)OCCCC[C@H](C)Oc2ccc(NC(=O)c3ccccc3)cc2C1=O`, the growth inhibition call was “inactive”.

For `C[C@H]1CCCC[C@]12NC(=O)NC2=O`, the growth inhibition call was “inactive”.

`CCCNC(=O)c1cc2c(c(-c3cccc(-c4cccc(F)c4)c3)n1)[C@@H](CCO)N([S@](=O)C(C)(C)C)C2`: the growth inhibition call is “inactive”.

`CO[C@@H]1CN(C)C(=O)c2ccc(NC(=O)Nc3cccc(F)c3)cc2OC[C@H](C)N(C(=O)Nc2c(C)noc2C)C[C@H]1C`: the growth inhibition call is “inactive”.

Consider `C[C@H](CO)N1C[C@H](C)[C@@H](CN(C)Cc2ccc(Oc3ccccc3)cc2)Oc2ccc(NC(=O)c3ccncc3)cc2C1=O`, for which the growth inhibition call was “inactive”.

`COC(=O)c1cn(CCNC(=O)[C@@H](NS(=O)(=O)c2ccc(C)cc2)C(C)C)nn1`: the growth inhibition call is “inactive”.

Turning to `Cc1noc(C)c1NC(=O)N(C)C[C@H]1Oc2ccc(NS(=O)(=O)c3ccccc3)cc2C(=O)N([C@@H](C)CO)C[C@H]1C`, the growth inhibition call is “inactive”.

On to `C[C@@H]1CN([C@H](C)CO)C(=O)c2c(c3ccccc3n2C)-c2ccccc2CO[C@@H]1CN(C)C(=O)c1cc(Cl)cc(Cl)c1`, for which the growth inhibition call was “inactive”.

For `Cc1cccc(S(=O)(=O)N2C[C@H](O)COC[C@@H]3O[C@@H](CC(=O)NCc4ccc5c(c4)OCO5)CC[C@H]32)c1`, the growth inhibition call is “inactive”.

In the case of `C[C@H]1CN([C@@H](C)CO)C(=O)Cc2cc(NC(=O)Nc3ccc(F)cc3)ccc2O[C@H]1CN(C)S(=O)(=O)c1cn(C)cn1`, the growth inhibition call was “inactive”.

On to `NC[C@H]1O[C@H](O[C@H]2[C@H](O[C@@H]3O[C@H](CO)[C@@H](O)[C@H]3O)[C@@H](O)[C@H](N)C[C@@H]2N)[C@H](N)[C@@H](O)[C@@H]1O`, for which the growth inhibition call is “inactive”.

Regarding `C[C@@H]1CN([C@@H](C)CO)C(=O)c2cccc(NS(C)(=O)=O)c2O[C@@H]1CN(C)C(=O)Nc1ccc(C(F)(F)F)cc1`, the growth inhibition call was “active”.

With `C[C@@H]1CCCCO[C@@H](CN(C)C(=O)C2CCCCC2)[C@@H](C)CN([C@@H](C)CO)C(=O)c2cc(NC(=O)Nc3ccc(C(F)(F)F)cc3)ccc2O1`, the growth inhibition call was “inactive”.

Take `C[C@@H]1CN([C@H](C)CO)C(=O)c2cccc(NC(=O)Nc3ccc(C(F)(F)F)cc3)c2O[C@@H]1CN(C)C(=O)Nc1ccc2c(c1)OCO2`: the growth inhibition call was “inactive”.

With `CCCN(C)C[C@H]1OCCCC[C@H](C)Oc2ccc(NC(=O)Nc3ccc(C(F)(F)F)cc3)cc2C(=O)N([C@@H](C)CO)C[C@H]1C`, the growth inhibition call was “active”.

For the compound `COC1C=COC2(C)Oc3c(C)c(O)c4c(O)c(c(C=NN5CCN(C)CC5)c(O)c4c3C2=O)NC(=O)C(C)=CC=CC(C)C(O)C(C)C(O)C(C)C(OC(C)=O)C1C` (stereo not given), the growth inhibition call was “inactive”.

`C/C=C(/C)C(=O)O[C@H]1[C@@H](OC(C)=O)[C@@]2(CO)[C@@H](O)C[C@@]3(C)C(=CC[C@H]4[C@@]5(C)CC[C@@H](O[C@H]6O[C@H](C(=O)O)[C@@H](O[C@H]7O[C@@H](CO)[C@@H](O)[C@@H](O)[C@@H]7O)[C@@H](O)[C@@H]6O[C@H]6O[C@@H](CO)[C@@H](O)[C@@H](O)[C@@H]6O)[C@@](C)(CO)[C@@H]5CC[C@]43C)[C@@H]2CC1(C)C`: the growth inhibition call is “inactive”.

As for `N=C(N=C(N)N)NCCc1ccccc1`, the growth inhibition call was “inactive”.

Consider `Cc1ccc(Cl)c(Nc2ccccc2C(=O)[O-])c1Cl.[Na+]`, for which the growth inhibition call was “inactive”.

With `Cc1noc(C)c1S(=O)(=O)N(C)C[C@@H]1Oc2ccc(NC(=O)NC(C)C)cc2CC(=O)N([C@@H](C)CO)C[C@@H]1C`, the growth inhibition call was “inactive”.

As for `CC(C)NC(=O)N(C)C[C@@H]1Oc2ccc(NC(=O)Cc3ccccc3)cc2CC(=O)N([C@@H](C)CO)C[C@H]1C`, the growth inhibition call was “inactive”.

As to `COc1ccccc1NC(=O)Nc1ccc2c(c1)OC[C@@H](C)N(Cc1ccccc1Cl)C[C@@H](C)[C@H](OC)CN(C)C2=O`, the growth inhibition call is “inactive”.

For `O=C(O)CN(CCN(CC(=O)O)CC(=O)O)CC(=O)O`, the growth inhibition call is “inactive”.

As to `COC12C(COC(N)=O)C3=C(C(=O)C(C)=C(N)C3=O)N1CC1NC12` (stereo not given), the growth inhibition call is “active”.

In the case of `CNc1ncnc2c1ncn2[C@@H]1O[C@H](CO)[C@@H](O)[C@H]1O`, the growth inhibition call was “inactive”.

With `O=C(C[C@H]1CC[C@H]2[C@@H](COC[C@H](O)CN2S(=O)(=O)c2ccccc2)O1)N1CCOCC1`, the growth inhibition call is “inactive”.

Consider `O=c1[nH]c(=O)n([C@@H]2C[C@@H](O)[C@@H](CO)O2)cc1F`, for which the growth inhibition call is “active”.

For `C[C@@H]1CCCCO[C@H](CN(C)C(=O)CCCN(C)C)[C@H](C)CN([C@@H](C)CO)C(=O)c2cc(NC(=O)Nc3cccc4ccccc34)ccc2O1`, the growth inhibition call was “inactive”.

For `CN(C)c1ccc(O)c2c1C[C@H]1C[C@H]3[C@H](N(C)C)C(=O)[C@@H](C(N)=O)C(=O)[C@@]3(O)C(=O)[C@H]1C2=O`, the growth inhibition call was “active”.

Consider `CC(C)NC(=O)N(C)C[C@@H]1OCCCC[C@@H](C)Oc2ccc(NS(=O)(=O)c3cn(C)cn3)cc2C(=O)N([C@H](C)CO)C[C@H]1C`, for which the growth inhibition call was “inactive”.

`C[C@@H]1CN([C@@H](C)CO)S(=O)(=O)c2ccc(C#CCN(C)C)cc2O[C@@H]1CN(C)S(C)(=O)=O`: the growth inhibition call was “inactive”.

With `Cc1nnc(SCC2=C(C(=O)[O-])N3C(=O)C(NC(=O)Cn4cnnn4)C3SC2)s1.[Na+]` (stereo not given), the growth inhibition call is “active”.

Take `NCC1OC(OC2C(N)CC(N)C(OC3OC(CO)C(O)C(N)C3O)C2O)C(N)CC1O` (stereo not given): the growth inhibition call is “active”.
